# Screens (PubChem BioAssay)
# Compounds with a hit are over-represented: about 4.7% of the library has one in this group of screens.
# D1 antagonist: blocks dopamine activation of the human D1 receptor; P21728; activity change, negative = inhibition, % at 10 µM; HEK293 TREx D1 cells, calcium flux, dopamine EC80; hits give low values; 3.2% of 360,000 active; in the data active = activity change below about -30%
#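 Tetracycline-induced HEK293 Trex D1 cells, force-coupled to calcium, dye-loaded; compounds added and read 180 s, then EC80 dopamine added and calcium flux tracked kinetically another 180 s.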
# D1 agonist: agonists of human D1 dopamine receptor. P21728. HEK293 T-REx D1 cells, calcium flux, agonist mode. activation, % at 2 µM. 1% of 360,000 active
#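 Agonism was scored from calcium flux recorded over 180 s (1 read/s) after pintool compound addition, following a 10-cycle baseline. Cells were inducible force-coupled HEK293 TREx D1, plated overnight at 30 C and loaded with no-wash calcium dye.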
# D1 potentiator: enhances dopamine response at the human D1 receptor; P21728; HEK293 TREx D1 cells, calcium flux, dopamine EC20 potentiation; potentiation, % at 10 µM; 0.036% of 360,000 active; AID 504651; in the data active = potentiation above about 30%
# TRHR PAM: allosteric enhancers of human TRH receptor. 0.66% of 360,000 active. enhancement, % at 2 µM. TRHR cells, fluo-8 calcium fluorescence, EC20 TRH enhancement. P34981; in the data active = enhancement above about 30%
# Target sequence (P34981 whole entry, looked up): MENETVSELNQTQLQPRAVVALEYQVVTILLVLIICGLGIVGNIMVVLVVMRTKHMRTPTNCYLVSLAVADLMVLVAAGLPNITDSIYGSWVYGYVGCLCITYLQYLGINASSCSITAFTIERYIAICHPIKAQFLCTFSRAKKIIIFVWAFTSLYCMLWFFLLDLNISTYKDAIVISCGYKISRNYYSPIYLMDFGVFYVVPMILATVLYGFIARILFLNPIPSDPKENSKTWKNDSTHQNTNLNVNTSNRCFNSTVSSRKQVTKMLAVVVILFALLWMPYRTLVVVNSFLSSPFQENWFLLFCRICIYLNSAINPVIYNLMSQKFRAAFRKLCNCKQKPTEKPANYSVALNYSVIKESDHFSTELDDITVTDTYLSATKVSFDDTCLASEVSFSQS
#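 TRHR-expressing cells loaded with fluo-8 calcium dye were read kinetically (ex 480/em 530) during compound addition, then stimulated with an EC20 of TRH (10 nM final). Enhancement of the Gq-mediated intracellular calcium response was scored.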
# TRHR agonist: activates the human TRH receptor; 0.18% of 360,000 active; P34981; AID 493084; activation, % at 2 µM; TRHR cells, calcium flux fluo-8, FDSS agonist mode
#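 Read-out: compound-evoked intracellular calcium rise in TRHR cells, fluo-8 dye, kinetic FDSS fluorescence at 1 s/cycle following a 10-cycle baseline. Cells cultured overnight before dye loading (30 min–1.5 h, RT).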
# Hits are given with their value; i = inactive; nt = no result shown. Rule as the data show it, unless noted: active = activation above about 30%; inactive = the rest.
SMILES,D1 antagonist,D1 agonist,D1 potentiator,TRHR PAM,TRHR agonist
COc1cccc(-c2c(C(=O)N/N=C/c3ccoc3)nnn2-c2nonc2N)c1,i,77,i,i,i
O=C(O)CC1S/C(=N/N=C/C=C/c2ccccc2)NC1=O (stereo unspecified),i,i,i,i,i
COc1ccc(C(=O)N2CCN(C(=O)c3ccc(-c4ccccc4)cc3)CC2)cc1OC,i,i,i,i,i
CCN1CCN(S(=O)(=O)c2ccc(Cl)c(C(=O)Nc3cc(Cl)ccc3N3CCOCC3)c2)CC1,-40,i,i,i,i
CC(C)Oc1ccc(C(=O)OC(C)C(=O)NC2CCCCC2C)cc1 (stereo unspecified),-48,i,i,i,i
CS(=O)(=O)/C=C/c1nc(Nc2cc(F)cc(F)c2)c2ncn(CC(F)F)c2n1,i,i,i,i,i
CC(C)(Oc1ccc(-c2ccco2)cc1)C(=O)O,-46,i,i,i,i
Cn1c(SCC(=O)N2CCOCC2)ncc(C(=O)Nc2ccccc2)c1=O,nt,i,i,i,i
O=C(NC1CCN(CCc2c[nH]c3ccccc23)CC1)c1ccccc1,-83.0,67.3,i,i,i
N#C/C(=C\C1CC=CCC1)c1nc2ccccc2[nH]1 (stereo unspecified),-35,i,i,i,i
Cn1c(/C(C#N)=C/C2CC=CCC2)nc2ccccc21 (stereo unspecified),i,i,i,i,i
Cc1nc2c3ccccc3nc(NNC(=O)CCC(=O)N3CCN(c4cccc(Cl)c4)CC3)n2n1,i,i,i,i,i
CCOC(=O)c1cnc2ccc(OCC)cc2c1NCc1ccccc1,-31.9,i,i,i,i
CSCC[C@@H](C(=O)NCCCCCCCCCCC(=O)N1CCNCC1)n1cc(CCO)nn1,-35.6,i,i,i,i
CN(C)CCNc1ncnc2sc(-c3ccccc3)cc12,i,i,i,i,i
CC(=O)Nc1ccc(OS(=O)(=O)c2ccc(C(C)(C)C)cc2)cc1,-55.9,i,i,i,i
COc1ccc(-c2cc(C(=O)OCC(=O)c3ccc(C)cc3)c3cccc(Cl)c3n2)cc1,i,i,i,i,i
O=C(CSc1nnc2ccc(-c3ccc(F)cc3)nn12)N1CCCC1,-32,i,i,i,i
COc1ccc(-c2ccc3c(N)c(C(=O)NC(C)C)sc3n2)cc1OC,i,i,i,i,i
COc1ccc(-c2cnnn2-c2ccc(NC(=O)c3ccc(S(=O)(=O)N4CCCCC4)cc3)cc2)cc1OC,-34,i,i,i,i
CCOC(=O)C(=O)Nc1ccc(F)cc1,i,i,i,i,i
Cc1ccccc1Nc1nc(N)nc(COC(=O)c2ccc(O)cc2)n1,-43,i,i,i,i
CN(C)C(=O)N1CCC(C(=O)NCc2ccccc2)CC1,i,i,i,34.4,i
COc1cccc2sc(N3CCN(C(=O)c4ccc([N+](=O)[O-])o4)CC3)nc12,i,i,i,i,i
Cc1ccc(S(=O)(=O)n2ccc3cccnc32)cc1,i,i,i,i,i
SMILES,D1 antagonist,D1 agonist,D1 potentiator,TRHR PAM,TRHR agonist
CC1CCN(S(=O)(=O)c2ccc3c(ccc(=O)n3CC(=O)NCc3ccccc3)c2)CC1,i,i,i,i,i
CCOC(=O)c1c(C)n(-c2ccc(OC)cc2)c2ccc(O)c(CN(C)C)c12,i,i,i,i,i
O=C(O)CCN(CCC(=O)O)S(=O)(=O)c1ccccc1,i,i,i,i,i
O=c1c2ccccc2sn1-c1cc(S(=O)(=O)N2CCOCC2)ccc1N1CCOCC1,i,i,i,i,i
CC1CCN(C(=O)CN2CCSc3ccccc32)CC1,i,i,i,i,i
Cc1c(C(=O)Nc2cccc(Cl)c2)oc2ccc(S(=O)(=O)N(C)C3CCCCC3)cc12,i,i,i,i,i
O=C(OCCN1C(=O)c2cccc3c(N4CCOCC4)ccc(c23)C1=O)c1cccc(Cl)c1,i,82.7,i,i,35.1
CCOC(=O)N1CCN(CC(=O)N2c3ccccc3Sc3ccccc32)CC1,i,47,i,i,i
COc1ccc(NC(=O)CSc2nncs2)cc1S(N)(=O)=O,-31.7,i,i,i,i
CCOc1ccc(OCCC(=O)OCC(=O)Nc2ccc3c(c2)OCO3)cc1,-53,i,i,i,i
Cc1ccc(NC(=O)N(Cc2cc3cc(C)cc(C)c3[nH]c2=O)CC2COCCO2)cc1 (stereo unspecified),i,i,i,i,i
Cc1ccc(C=Nc2ccccc2C(N)=O)cc1,-35,60,i,i,i
Cc1cc(C)c2c(-n3cccc3)c(C(=O)NCCc3ccccc3)sc2n1,i,i,i,i,i
COc1cccc(NC(=O)CNC(=O)Cn2c(C)cc3ccccc3c2=O)c1,i,i,i,i,i
CC(C)C[C@H]1CN=C(Nc2ccccc2)N1CCCC1CCCCC1,i,i,i,i,i
CC(=NCc1ccco1)c1c(C)[nH]n(-c2nc3ccccc3s2)c1=O,-66,i,i,i,i
Cc1ccc2nc(N(CCCN(C)C)C(=O)c3ccc(S(=O)(=O)N4CCCCCC4)cc3)sc2c1,i,38,i,i,i
Brc1ccc(-c2cc3c(N4CCN(c5ccccc5)CC4)nccn3n2)cc1,i,i,i,i,i
Cc1nn(C(C)C(=O)NCCN2CCCCCC2)c(=O)c2nn(-c3ccccc3)c(C)c12 (stereo unspecified),i,i,i,30,i
NS(=O)(=O)c1ccc(CCNc2nccn(-c3cccc(C(F)(F)F)c3)c2=O)cc1,-32,i,i,i,i
COCC1CCN(Cc2cn(C)nc2-c2cccc(Cl)c2)C1 (stereo unspecified),-42,i,i,i,i
Cc1cccc(NC(=O)CSc2nc3n[nH]c(C)c3c(=N)n2-c2cccc(Cl)c2)c1,-35,i,i,i,i
O=S(=O)(Cc1ccccc1Cl)N1CCN(Cc2ccc3c(c2)OCO3)CC1,-34,41,i,i,i
COc1cccc2c1C(=O)c1c(O)c3c(c(O)c1C2=O)C[C@](O)(C(C)=O)C[C@H]3O[C@@H]1C[C@@H](N)[C@@H](O)[C@@H](C)O1,-35,i,i,i,i
COc1ccc(-n2c(-c3ccccc3F)nc3c(cnn3-c3ccc(C)cc3)c2=O)cc1,-31,i,i,i,i
SMILES,D1 antagonist,D1 agonist,D1 potentiator,TRHR PAM,TRHR agonist
CC1CCCCN1C(=O)CSc1n[nH]c(-c2ccccc2Cl)n1 (stereo unspecified),i,i,i,i,i
CC(C)(Oc1ccc(CCNC(=O)c2ccc(-c3ccccc3)o2)cc1)C(=O)O,i,i,i,i,i
Cc1ccc(-n2c(SCc3ccccc3)nc3c([nH]c4ccccc43)c2=O)cc1,-33.4,i,i,i,i
CC(C)(C)C1CCc2nc(NC(=O)COc3ccc(F)cc3)sc2C1 (stereo unspecified),i,i,i,i,i
CN(CC(=O)Nc1cccc(F)c1)C(=O)c1ccc(C(=O)c2ccccc2)cc1,-60.3,i,i,i,i
O=C(Nc1ccc(F)cc1Cl)n1ncc2cc(Cl)ccc21,i,i,i,i,i
CN(CC(=O)Nc1cc(S(=O)(=O)N2CCCC2)ccc1Cl)Cc1ccc2c(c1)OCO2,-37,i,i,i,i
